The values below come from PubChem BioAssay (EPA / NIEHS).

Activity calls are given as the source filed them. How the source made its calls: active means hit-call score of the fitted dose curve at least 0.9, where 1 is the maximum; inactive means score below 0.9.

A short description of assay [1]: IUF_NPC2c_oligodendrocyte_migration_120hr: Leibniz Research Institute for Environmental Medicine (IUF) 120-hour Neural Progenitor Cell Migration Assay for Oligodendrocyte Migration (NPC2c) (AID 2284297).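 Further: O4-positive oligodendrocyte migration distance divided by radial glia migration distance.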 The procedure, abridged:
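Human fetal cortex-derived neural progenitor spheres (0.3 mm) were plated on poly-D-lysine/laminin in N2 differentiation medium and exposed to 7 concentrations for 120 h, with half-medium renewal at day 3. Oligodendrocyte migration distance was normalized to radial glia migration, relative to DMSO.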

A short description of assay [2]: IUF_NPC2a_radial_glia_migration_120hr: Leibniz Research Institute for Environmental Medicine (IUF) 120-hour Neural Progenitor Cell Migration Assay for Radial Glia Migration (NPC2a) (AID 2284298). In a few lines: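 Single 0.3 mm primary human fetal-cortex (GW 16-19) NPC spheres were plated on poly-D-lysine/laminin in N2 differentiation medium and exposed from day 0 for 120 h, half-medium refreshed day 3. Migration distance came from Hoechst nuclei-density imaging, relative to DMSO.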

The nature of assay [3]: IUF_NPC2a_radial_glia_migration_72hr: Leibniz Research Institute for Environmental Medicine (IUF) 72-hour Neural Progenitor Cell Migration Assay for Radial Glia Migration (NPC2a) (AID 2284299). The procedure, abridged: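 Radial glia migration (µm, sphere core edge to migration front, four directions averaged) from brightfield images at 72 h; hNPC spheres differentiating on PDL/laminin in N2 medium, compound exposure at 7 concentrations from plating.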

Assay [4] can be described thus: IUF_NPC2b_neuronal_migration_120hr: Leibniz Research Institute for Environmental Medicine (IUF) 120-hour Neural Progenitor Cell Migration Assay for Neuron Migration (NPC2b) (AID 2284300). The procedure, abridged: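 Primary human fetal cortex neural progenitor spheres (0.3 mm) plated on poly-D-lysine/laminin in N2 differentiation medium, exposed 120 h with half-medium refresh at day 3. TUBB3-stained neuron distance from sphere core, normalized to radial glia migration, versus DMSO.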

The nature of assay [5]: IUF_NPC3_neuronal_differentiation_120hr: Leibniz Research Institute for Environmental Medicine (IUF) 120-hour Neuronal Differentiation Assay (NPC3) (AID 2284301). The procedure, abridged: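 Neuronal differentiation of primary human neural progenitors measured by high-content imaging: percent TUBB3+ of Hoechst+ nuclei within migrated area at 120 h, seven-point serial dilution plus solvent control, gain or loss relative to DMSO.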

Read-out in assay [6]: Plasminogen activator inhibitor-1 (PAI1), SERPINE1 (gene 5054)
As to the kind of experiment: BSK_MyoF_PAI1: BioMAP Diversity Plus: MyoF Assay for Plasminogen activator inhibitor-1 (PAI1) Biomarker Activity (AID 2284256). The conditions noted are these: primary human lung fibroblasts. The procedure, abridged:
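ELISA read-out of PAI-1 from primary human lung fibroblast cultures 24 h after dosing; gain-of-signal fit versus DMSO control.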

Read-out in assay [7]: Interleukin-8 (IL8), CXCL8 (gene 3576)
Nature of the assay: BSK_MyoF_IL8: BioMAP Diversity Plus: MyoF Assay for Interleukin-8 (IL8) Biomarker Activity (AID 2284261). The conditions noted are these: primary human lung fibroblasts. The procedure: BSK_MyoF is a cell-based, multiplexed-readout assay that uses lung fibroblasts, […], with measurements taken at 24 hours after chemical dosing in a microplate: 96-well plate.BSK_MyoF_IL8 is an assay component measured in the BSK_MyoF assay. It measures IL-8 antibody related to regulation of gene expression using ELISA technology.Data from the assay component BSK_MyoF_IL8 was analyzed at the endpoint, BSK_MyoF_IL8, in the positive analysis fitting direction relative to DMSO as the negative control and baseline of activity. Using a type of binding reporter, gain or loss-of-signal activity can be used to understand protein changes. […]
The levels of cell surface (or secreted, indicated by the prefix "s") biomarker endpoints were measured by ELISA. Overt cytotoxicity to cells in confluent adherent cultures (all systems other than the BT system) was assessed by measuring total protein levels using sulforhodamine B (SRB) staining in parallel cultures at the time of biomarker measurements, indicated as SRB endpoints. For proliferation assays for adherent cell types, individual cell types are cultured at sub-confluence and relative cell numbers quantified by SRB staining at time points optimized for each system (48 h: 3C and CASM3C systems; 72 h: BT and HDF3CGF systems; 96 h: SAg system). […] Plates were read after 6 h.

Read-out in a further assay: Decorin, DCN (gene 1634)
As to the kind of experiment: BSK_MyoF_Decorin: BioMAP Diversity Plus: MyoF Assay for Decorin Biomarker Activity (AID 2284265). The conditions noted are these: primary human lung fibroblasts. The procedure, abridged:
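Human lung fibroblasts in the MyoF system were exposed to compound for 24 h, after which decorin was quantified by ELISA. Activity was fitted in the positive direction relative to DMSO negative control.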

The nature of assay [8]: BSK_MyoF_SRB: Viability Assessment in the BioMAP Diversity Plus: MyoF Assay (AID 2284267).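 Further: total protein by SRB absorbance in parallel cultures as cytotoxicity measure; cells assessed 24 h after compound addition.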 The settings on record: primary human lung fibroblasts. The procedure, abridged: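 Cytotoxicity read-out: after 10% TCA fixation, parallel human lung fibroblast cultures were stained with 0.1% SRB at 24 h post-dosing and read at 560 nm; DMSO served as baseline.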
Read-out in assay [9]: TIMP metallopeptidase inhibitor 1 (TIMP1), TIMP1 (gene 7076)
Nature of the assay: BSK_MyoF_TIMP1: BioMAP Diversity Plus: MyoF Assay for TIMP metallopeptidase inhibitor 1 (TIMP1) Biomarker Activity (AID 2284269). The conditions noted are these: primary human lung fibroblasts. The procedure, abridged: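 Fibroblasts from human lung are dosed with chemical, cultured 24 h, and assayed for TIMP-1 by ELISA. Increases over the DMSO baseline are scored, with SRB total-protein staining run in parallel for cytotoxicity.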

In general, AC50 refers to the midpoint of the concentration-response curve, whichever way the signal moves. With `CCNC(=O)NC(=O)C(C#N)=NOC`, the molecule was classed as inactive in assay [1], in assay [2], in assay [3] and in [4]. The AC50 in [5] is 0.318 µM (active).

As for `CC(C)(C)C(=O)C(Oc1ccc(Cl)cc1)n1cncn1` (stereo not given), the result in assay [1], in assay [2], in assay [3], in assay [4] and in assay [5] was inactive.

Regarding `O=C(Nc1ccccc1-c1ccc(Cl)cc1)c1cccnc1Cl`, the outcome in [1], in assay [2], in [3], in assay [4] and in assay [5] was inactive.

Consider `N#CN=C1SCCN1Cc1ccc(Cl)nc1`, for which the outcome in assay [1], in assay [2], in assay [3], in assay [4] and in [5] was inactive.

As to `COCC(C)N(C(=O)CCl)c1c(C)csc1C` (stereo not given), the AC50 was 20 µM (active) in assay [6] and 10.3 µM (active) in assay [7]. For the same molecule, the outcome with Decorin, DCN (gene 1634) is “inactive”; in assay [8] it was “inactive”; in [9] it was “inactive”.

`CS(=O)(=O)c1cc(C(F)(F)F)ccc1C(=O)c1cnoc1C1CC1`: the molecule was classed as inactive in assay [1], in assay [2], in [3], in assay [4] and in assay [5].

As for `CO/N=C(/C1=NOCCO1)c1ccccc1Oc1ncnc(Oc2ccccc2Cl)c1F`, the molecule was called inactive in [1], in [2], in assay [3], in assay [4] and in assay [5].

In the case of `CCOP(=O)(OCC)Oc1nc(Cl)c(Cl)cc1Cl`, the outcome in assay [1], in assay [2], in assay [3], in [4] and in assay [5] was inactive.

As to `CN/C(=N\[N+](=O)[O-])NCc1cnc(Cl)s1`, the call in assay [1], in assay [2], in assay [3], in assay [4] and in [5] was inactive.

On to `CNC(=O)Oc1cccc2ccccc12`, for which the call in assay [1], in [2], in [3], in assay [4] and in assay [5] was inactive.

On to `C=C(C)CN(CC)c1c([N+](=O)[O-])cc(C(F)(F)F)cc1[N+](=O)[O-]`, for which the result in assay [1], in assay [2], in assay [3], in assay [4] and in assay [5] was inactive.

Consider `COC(=O)N(C(=O)N1CO[C@@]2(C(=O)OC)Cc3cc(Cl)ccc3C2=N1)c1ccc(OC(F)(F)F)cc1`, for which the call in assay [1], in assay [2], in assay [3], in assay [4] and in [5] was inactive.

Turning to `CC1(C)C(C=C(Cl)Cl)C1C(=O)OC(C#N)c1cccc(Oc2ccccc2)c1` (stereo not given), the call in assay [1], in [2], in assay [3], in [4] and in [5] was inactive.

For the molecule `CCSC(=O)N1CCCCCC1`, the molecule was classed as inactive in assay [1], in assay [2], in [4] and in assay [5]. Moreover, in assay [3], the AC50 was 8.49 µM (active).

As for `COP(=S)(OC)SCn1nnc2ccccc2c1=O`, the molecule was called inactive in assay [1], in [3], in assay [4] and in assay [5]. Besides, the AC50 in assay [2] is 13.7 µM (active).

With `Cc1c(COC(=O)[C@@H]2[C@H](/C=C(\Cl)C(F)(F)F)C2(C)C)cccc1-c1ccccc1`, the call in assay [1], in assay [2], in [3], in [4] and in assay [5] was inactive.

Take `CS(=O)(=O)c1ccc(C(=O)C2C(=O)CCCC2=O)c([N+](=O)[O-])c1`: the molecule was classed as inactive in assay [1], in assay [2], in assay [3], in assay [4] and in assay [5].
